# Experimental data from PubChem BioAssay (NCI).
# This is part of a sample that, as a whole, favours compounds with a hit. Of some 83,000 tested, about 20% had one in any assay.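 Method: cells in 96-well plates; compound added at one concentration; 48 h incubation; percent growth measured; values under 10 scored active.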 Activity calls are given as the source filed them.
# System: HL-60(TB) leukemia
# Test: NCI-60 one-dose screen, 48 h (100 = growth as untreated, 0 = no growth, -100 = all killed)
# Settings: 10 µM unless noted
row,SMILES,growth
1,COc1ccc(C(=O)c2sc3nc(-c4ccccc4OC)ccc3c2N)cc1OC,13.9% (inactive)
2,CNC(=O)NCC1OC(n2cnc3c(NC(=O)Nc4ccccc4)ncnc32)C2OC(=O)CC12 (configuration not stated),82.7% (inactive)
3,CN1CCN(Cc2ccc(NC(=O)c3cncc(C#Cc4cncc5ncccc45)c3)cc2C(F)(F)F)CC1,-3.29% (active)
4,OCc1cnccc1NCCCCOc1ccc(Oc2ccccc2)cc1,22.7% (inactive)
5,CN1CCN(c2ccc(-c3cc4c(Nc5ccc(F)c(Cl)c5)ncnn4c3)cc2)CC1,1.68% (active)
6,Cc1ccc(/C=C/C(=O)Nc2ncc(Cc3ccc(F)cc3)s2)o1,2.75% (active)
7,CCCCCCc1cc(N=Nc2ccc(S(=O)(=O)Nc3cc(C)nc(C)n3)cc2)c(O)cc1O,94.4% (inactive)
8,Cc1ccc2c(-c3cc(-c4ccccc4)nc(N)c3C#N)cc(=O)oc2c1,117% (inactive)
9,CC(=O)C[n+]1ccc(C)cc1Sc1ccccc1C,109% (inactive)
10,CCOC(=O)c1ccc[nH]1,79.7% (inactive)
11,Cc1nn(-c2ccc(Cl)cc2)c2ncnc(N/N=C/c3cccc([N+](=O)[O-])c3)c12,31% (inactive)
12,O=c1oc2cc(OS(=O)(=O)c3ccccc3)ccc2c2c1CCCCC2,18.6% (inactive)
13,C=C(C)[C@@H]1CC[C@]2(C=NCCCNCCCCNCCCN)CC[C@]3(C)[C@H](CC[C@@H]4[C@@]5(C)CCCNC(C)(C)[C@@H]5CC[C@]43C)[C@@H]12,89.6% (inactive)
14,Oc1c(I)cc(I)cc1CNCCCN(Cc1ccccn1)Cc1ccccn1,-27.1% (active)
15,O=C1COCCN1c1ccc(NCc2cn(Cc3ccccc3)c3ccccc23)cc1,99.1% (inactive)
16,Cc1ccc(NC(=O)c2[nH]c(SCCN(C)C)nc2-c2ccc(F)cc2)cc1Nc1ccc2ncn(C)c(=O)c2c1,19.3% (inactive)
17,OCCNc1nc(NCCO)nc(Nc2ccc(C3=NN(c4cc(Cl)cc(Cl)c4)C(c4ccc(C(F)(F)F)cc4)C3)cc2)n1 (configuration not stated),16.7% (inactive)
18,CN(C)CCCC(=O)Nc1ccc(Cn2nnc3c2C(=O)c2nnn(Cc4ccc(NC(=O)CCCN(C)C)cc4)c2C3=O)cc1,8.78% (active)
19,Cc1cc(Cl)nc(N(CCCNc2ccnc3cc(Cl)ccc23)Cc2ccccn2)n1,12% (inactive)
20,COc1cccc(-c2nc3sccn3c2-c2ccnc(NCCCNS(=O)(=O)c3cccc(F)c3)c2)c1,-26.9% (active)
21,COc1cc(OC)cc(-c2n/c(=C\c3c(O)[nH]c4ccc(OC)cc34)cc3c2=Nc2ccccc2-3)c1,80% (inactive)
22,COC(=O)[C@H](CCCCNC(=O)OCc1ccccc1)NC(=O)[C@@H](NC(=O)Nc1cc(C(F)(F)F)cc(C(F)(F)F)c1)C(C)C,-9.21% [100 µM] (active)
23,CC(C)(C)c1ccc(S(=O)(=O)N[C@H]2CC[C@H]3[C@@H]4CCc5cc(O)c([N+](=O)[O-])cc5[C@H]4CC[C@]23C)cc1,60.7% (inactive)
24,CCC(C)(O)Cc1ccc(Cl)cc1 (configuration not stated),96% (inactive)
25,CCN(CC)P(=O)(N(CC)CC)N(CCCSC/C=C(\C)CC/C=C(\C)CCC=C(C)C)CCCN1CCN(C)CC1,83.3% (inactive)
26,OC(c1cccc(C(F)(F)F)c1)c1cnccc1NC1CCCCCC1 (configuration not stated),-30.7% (active)
27,Cc1ccc(C2=NN(c3ccc(S(C)(=O)=O)cc3)C(=O)CC2)cc1,-12% (active)
